This note sets out measurements from ChEMBL document CHEMBL2218924, “A broad activity screen in support of a chemogenomic map for kinase signalling research and drug discovery” (Biochem J, 2013).

Usually residual activity stands for the signal under treatment as a percentage of the control signal.

Assay [1] addresses T1, Muscle, skeletal receptor tyrosine-protein kinase (Homo sapiens) (UniProt O15146).
T1 sequence (whole entry): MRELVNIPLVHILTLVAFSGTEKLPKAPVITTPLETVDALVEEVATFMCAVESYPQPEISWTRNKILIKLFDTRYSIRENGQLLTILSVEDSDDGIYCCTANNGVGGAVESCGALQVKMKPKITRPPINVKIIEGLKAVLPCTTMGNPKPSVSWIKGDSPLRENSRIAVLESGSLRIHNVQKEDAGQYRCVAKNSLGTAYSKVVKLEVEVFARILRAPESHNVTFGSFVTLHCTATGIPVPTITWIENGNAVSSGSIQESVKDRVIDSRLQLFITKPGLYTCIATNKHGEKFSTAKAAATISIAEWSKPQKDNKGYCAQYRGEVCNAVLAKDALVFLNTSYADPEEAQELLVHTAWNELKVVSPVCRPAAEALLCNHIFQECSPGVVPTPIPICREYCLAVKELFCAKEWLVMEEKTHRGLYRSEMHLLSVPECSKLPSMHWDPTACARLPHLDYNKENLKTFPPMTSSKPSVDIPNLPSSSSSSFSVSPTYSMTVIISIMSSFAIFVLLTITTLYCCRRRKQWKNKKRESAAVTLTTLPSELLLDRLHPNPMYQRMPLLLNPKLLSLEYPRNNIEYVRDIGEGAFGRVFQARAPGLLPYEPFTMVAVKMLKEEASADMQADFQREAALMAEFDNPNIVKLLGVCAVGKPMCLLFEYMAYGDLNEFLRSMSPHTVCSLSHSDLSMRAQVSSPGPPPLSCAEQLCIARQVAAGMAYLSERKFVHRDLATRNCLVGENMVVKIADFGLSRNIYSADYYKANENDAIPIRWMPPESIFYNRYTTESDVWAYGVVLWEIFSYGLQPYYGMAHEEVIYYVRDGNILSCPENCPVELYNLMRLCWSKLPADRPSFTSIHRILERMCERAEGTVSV
The settings on record: at 1 µM.

Assay [2] concerns the target T1, Muscle, skeletal receptor tyrosine-protein kinase (Homo sapiens). The settings on record: at 10 µM.
The target of assay [3] is T2, Serine/threonine-protein kinase Nek11 (Homo sapiens) (UniProt Q8NG66).
T2 sequence (whole entry): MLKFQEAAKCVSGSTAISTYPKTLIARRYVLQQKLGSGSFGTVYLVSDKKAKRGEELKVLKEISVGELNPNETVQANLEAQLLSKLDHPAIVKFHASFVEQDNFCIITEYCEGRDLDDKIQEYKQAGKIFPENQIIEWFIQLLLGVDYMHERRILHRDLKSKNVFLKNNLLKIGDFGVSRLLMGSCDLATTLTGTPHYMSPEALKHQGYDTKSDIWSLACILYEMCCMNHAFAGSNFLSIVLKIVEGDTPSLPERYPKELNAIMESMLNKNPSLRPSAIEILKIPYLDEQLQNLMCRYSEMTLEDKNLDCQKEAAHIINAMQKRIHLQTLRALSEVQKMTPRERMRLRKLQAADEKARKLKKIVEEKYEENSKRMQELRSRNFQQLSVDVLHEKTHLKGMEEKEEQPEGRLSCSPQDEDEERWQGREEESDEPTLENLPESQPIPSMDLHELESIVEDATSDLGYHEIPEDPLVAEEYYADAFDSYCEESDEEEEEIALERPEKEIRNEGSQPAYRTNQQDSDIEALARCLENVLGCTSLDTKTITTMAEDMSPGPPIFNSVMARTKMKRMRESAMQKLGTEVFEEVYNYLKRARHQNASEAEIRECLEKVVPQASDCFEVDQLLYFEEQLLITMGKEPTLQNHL
The settings on record: at 1 µM.

Assay [4] addresses T2, Serine/threonine-protein kinase Nek11 (Homo sapiens). The settings on record: at 10 µM.
The target of assay [5] is T3, Serine/threonine-protein kinase Nek2 (Homo sapiens) (UniProt P51955).
T3 sequence (whole entry): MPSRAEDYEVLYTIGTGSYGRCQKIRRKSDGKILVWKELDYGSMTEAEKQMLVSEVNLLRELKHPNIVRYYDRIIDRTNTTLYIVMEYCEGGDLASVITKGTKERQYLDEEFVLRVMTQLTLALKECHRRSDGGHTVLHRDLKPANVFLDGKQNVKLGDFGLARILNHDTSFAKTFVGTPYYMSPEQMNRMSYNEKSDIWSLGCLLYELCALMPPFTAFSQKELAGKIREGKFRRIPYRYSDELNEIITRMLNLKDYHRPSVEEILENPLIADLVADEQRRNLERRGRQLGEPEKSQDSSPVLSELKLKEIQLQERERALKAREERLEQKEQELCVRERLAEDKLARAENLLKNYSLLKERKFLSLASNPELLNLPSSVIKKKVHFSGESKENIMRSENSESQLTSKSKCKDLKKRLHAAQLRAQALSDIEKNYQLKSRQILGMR
To be noted: at 1 µM.

The target in assay [6] is T3, Serine/threonine-protein kinase Nek2 (Homo sapiens). To be noted: at 10 µM.
The target of assay [7] is T4, Serine/threonine-protein kinase Nek3 (Homo sapiens) (UniProt P51956).
T4 sequence (whole entry): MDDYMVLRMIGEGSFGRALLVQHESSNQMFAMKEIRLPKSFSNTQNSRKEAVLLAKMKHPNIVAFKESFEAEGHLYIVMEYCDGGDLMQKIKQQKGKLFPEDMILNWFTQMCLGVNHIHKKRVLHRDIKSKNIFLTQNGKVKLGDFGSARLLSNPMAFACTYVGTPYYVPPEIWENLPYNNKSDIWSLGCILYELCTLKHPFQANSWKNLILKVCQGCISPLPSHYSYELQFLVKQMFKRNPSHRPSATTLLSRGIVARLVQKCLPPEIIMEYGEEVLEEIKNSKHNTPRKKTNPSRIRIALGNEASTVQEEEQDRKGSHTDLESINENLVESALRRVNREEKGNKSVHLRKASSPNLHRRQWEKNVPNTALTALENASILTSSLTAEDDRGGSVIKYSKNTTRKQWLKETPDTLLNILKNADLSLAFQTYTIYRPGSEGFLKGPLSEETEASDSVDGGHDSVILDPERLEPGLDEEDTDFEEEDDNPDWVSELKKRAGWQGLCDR
To be noted: at 1 µM.

Assay [8] deals with T4, Serine/threonine-protein kinase Nek3 (Homo sapiens). The settings on record: at 10 µM.
The target of assay [9] is Serine/threonine-protein kinase tousled-like 2 (Homo sapiens) (UniProt Q86UE8). The settings on record: at 1 µM.
Assay [10] has the same target. The settings on record: at 10 µM.
In assay [11] the target is T5, Testis-specific serine/threonine-protein kinase 1 (Homo sapiens) (UniProt Q9BXA7).
T5 sequence (whole entry): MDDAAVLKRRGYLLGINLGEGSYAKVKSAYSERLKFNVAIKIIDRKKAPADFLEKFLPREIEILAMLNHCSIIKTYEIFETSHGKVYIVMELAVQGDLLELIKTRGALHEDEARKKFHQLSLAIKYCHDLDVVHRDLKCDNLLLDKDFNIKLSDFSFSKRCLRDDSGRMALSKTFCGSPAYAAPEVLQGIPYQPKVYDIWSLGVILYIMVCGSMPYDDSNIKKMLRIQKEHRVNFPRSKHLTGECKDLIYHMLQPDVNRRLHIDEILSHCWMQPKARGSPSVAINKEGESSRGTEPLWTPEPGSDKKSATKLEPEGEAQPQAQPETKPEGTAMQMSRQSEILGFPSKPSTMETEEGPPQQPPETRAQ
To be noted: at 1 µM.

Assay [12] deals with T5, Testis-specific serine/threonine-protein kinase 1 (Homo sapiens). To be noted: at 10 µM.
In assay [13] the target is T6, Testis-specific serine/threonine-protein kinase 2 (Homo sapiens) (UniProt Q96PF2).
T6 sequence (whole entry): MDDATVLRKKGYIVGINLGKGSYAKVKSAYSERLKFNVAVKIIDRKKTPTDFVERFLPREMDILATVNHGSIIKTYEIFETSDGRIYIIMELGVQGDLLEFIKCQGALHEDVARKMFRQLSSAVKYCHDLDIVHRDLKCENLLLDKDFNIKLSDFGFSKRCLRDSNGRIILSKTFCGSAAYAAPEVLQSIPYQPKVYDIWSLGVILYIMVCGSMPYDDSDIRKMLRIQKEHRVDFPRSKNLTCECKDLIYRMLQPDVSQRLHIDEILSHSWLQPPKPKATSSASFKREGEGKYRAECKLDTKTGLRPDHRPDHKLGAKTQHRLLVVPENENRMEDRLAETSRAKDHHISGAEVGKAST
To be noted: at 10 µM.

In assay [14] the target is T7, Tyrosine-protein kinase Tec (Homo sapiens) (UniProt P42680).
T7 sequence (whole entry): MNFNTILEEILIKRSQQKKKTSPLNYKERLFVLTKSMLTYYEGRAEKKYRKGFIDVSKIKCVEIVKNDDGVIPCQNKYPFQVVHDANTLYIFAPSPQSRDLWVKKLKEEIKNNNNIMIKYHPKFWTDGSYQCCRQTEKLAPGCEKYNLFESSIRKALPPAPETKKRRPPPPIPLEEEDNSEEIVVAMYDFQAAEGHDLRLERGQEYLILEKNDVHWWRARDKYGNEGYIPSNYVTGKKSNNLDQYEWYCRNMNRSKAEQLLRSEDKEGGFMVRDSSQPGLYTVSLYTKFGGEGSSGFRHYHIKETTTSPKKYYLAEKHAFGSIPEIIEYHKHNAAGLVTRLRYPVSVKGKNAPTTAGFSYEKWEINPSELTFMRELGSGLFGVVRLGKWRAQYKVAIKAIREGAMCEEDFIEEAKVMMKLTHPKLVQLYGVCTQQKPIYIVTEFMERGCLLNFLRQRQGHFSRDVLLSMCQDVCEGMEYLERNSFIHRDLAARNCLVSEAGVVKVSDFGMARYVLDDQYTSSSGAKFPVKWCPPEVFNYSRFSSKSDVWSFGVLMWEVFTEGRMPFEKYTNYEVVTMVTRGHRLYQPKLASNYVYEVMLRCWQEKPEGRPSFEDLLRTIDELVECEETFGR
To be noted: at 1 µM.

The target in assay [15] is T7, Tyrosine-protein kinase Tec (Homo sapiens). The settings on record: at 10 µM.
In assay [16] the target is Angiopoietin-1 receptor (Homo sapiens) (UniProt Q02763). To be noted: at 1 µM.
Assay [17] shares this target. The settings on record: at 10 µM.
In assay [18] the target is High affinity nerve growth factor receptor (Homo sapiens) (UniProt P04629). To be noted: at 1 µM.
For assay [19] the target is unchanged. The settings on record: at 10 µM.
The target in assay [20] is BDNF/NT-3 growth factors receptor (Homo sapiens) (UniProt Q16620). To be noted: at 1 µM.
BDNF/NT-3 growth factors receptor (Homo sapiens), sequence (Q16620 32-822 limits assumed): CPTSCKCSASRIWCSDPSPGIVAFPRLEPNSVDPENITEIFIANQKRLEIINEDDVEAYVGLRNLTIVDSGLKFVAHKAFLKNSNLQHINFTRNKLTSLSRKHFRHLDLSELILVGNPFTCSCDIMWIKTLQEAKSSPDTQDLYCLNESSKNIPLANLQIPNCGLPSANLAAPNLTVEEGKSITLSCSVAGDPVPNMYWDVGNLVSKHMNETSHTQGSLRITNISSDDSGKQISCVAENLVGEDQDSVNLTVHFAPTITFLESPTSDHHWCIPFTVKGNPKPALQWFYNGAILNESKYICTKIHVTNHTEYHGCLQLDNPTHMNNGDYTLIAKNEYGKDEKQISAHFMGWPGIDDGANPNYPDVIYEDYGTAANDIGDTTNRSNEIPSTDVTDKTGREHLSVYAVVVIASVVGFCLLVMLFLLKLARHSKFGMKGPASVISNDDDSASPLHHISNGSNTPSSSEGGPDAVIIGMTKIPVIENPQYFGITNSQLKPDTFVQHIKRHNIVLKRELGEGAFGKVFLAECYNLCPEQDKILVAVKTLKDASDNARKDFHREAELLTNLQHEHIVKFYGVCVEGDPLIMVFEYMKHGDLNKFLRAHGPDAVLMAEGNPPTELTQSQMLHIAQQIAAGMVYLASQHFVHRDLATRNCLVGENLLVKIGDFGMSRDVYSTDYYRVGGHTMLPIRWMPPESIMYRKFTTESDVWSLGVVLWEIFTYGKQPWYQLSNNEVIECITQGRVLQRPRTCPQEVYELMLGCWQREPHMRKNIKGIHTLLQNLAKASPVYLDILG

Serine/threonine-protein kinase tousled-like 2 (Homo sapiens), sequence (Q86UE8 whole entry, looked up): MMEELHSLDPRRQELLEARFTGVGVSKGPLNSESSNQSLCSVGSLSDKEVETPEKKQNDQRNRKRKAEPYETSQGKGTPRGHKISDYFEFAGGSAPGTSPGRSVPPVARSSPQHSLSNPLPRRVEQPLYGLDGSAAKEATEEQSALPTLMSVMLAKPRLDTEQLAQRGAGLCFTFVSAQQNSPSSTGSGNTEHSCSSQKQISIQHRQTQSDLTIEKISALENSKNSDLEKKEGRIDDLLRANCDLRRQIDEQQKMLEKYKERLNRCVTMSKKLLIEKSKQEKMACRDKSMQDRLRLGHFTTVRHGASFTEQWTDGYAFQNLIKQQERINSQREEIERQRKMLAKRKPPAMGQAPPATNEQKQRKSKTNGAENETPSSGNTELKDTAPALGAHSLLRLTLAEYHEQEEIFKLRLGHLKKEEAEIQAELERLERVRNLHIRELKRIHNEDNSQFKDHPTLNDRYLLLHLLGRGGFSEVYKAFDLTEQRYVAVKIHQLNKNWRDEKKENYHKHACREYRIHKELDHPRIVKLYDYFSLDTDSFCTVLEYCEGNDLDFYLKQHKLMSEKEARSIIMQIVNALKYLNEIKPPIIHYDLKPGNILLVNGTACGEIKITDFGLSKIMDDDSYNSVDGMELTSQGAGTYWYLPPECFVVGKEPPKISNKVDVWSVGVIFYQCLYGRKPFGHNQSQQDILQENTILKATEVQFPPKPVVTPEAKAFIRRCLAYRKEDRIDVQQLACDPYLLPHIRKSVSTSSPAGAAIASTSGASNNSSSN
High affinity nerve growth factor receptor (Homo sapiens), sequence (P04629 33-796 limits assumed): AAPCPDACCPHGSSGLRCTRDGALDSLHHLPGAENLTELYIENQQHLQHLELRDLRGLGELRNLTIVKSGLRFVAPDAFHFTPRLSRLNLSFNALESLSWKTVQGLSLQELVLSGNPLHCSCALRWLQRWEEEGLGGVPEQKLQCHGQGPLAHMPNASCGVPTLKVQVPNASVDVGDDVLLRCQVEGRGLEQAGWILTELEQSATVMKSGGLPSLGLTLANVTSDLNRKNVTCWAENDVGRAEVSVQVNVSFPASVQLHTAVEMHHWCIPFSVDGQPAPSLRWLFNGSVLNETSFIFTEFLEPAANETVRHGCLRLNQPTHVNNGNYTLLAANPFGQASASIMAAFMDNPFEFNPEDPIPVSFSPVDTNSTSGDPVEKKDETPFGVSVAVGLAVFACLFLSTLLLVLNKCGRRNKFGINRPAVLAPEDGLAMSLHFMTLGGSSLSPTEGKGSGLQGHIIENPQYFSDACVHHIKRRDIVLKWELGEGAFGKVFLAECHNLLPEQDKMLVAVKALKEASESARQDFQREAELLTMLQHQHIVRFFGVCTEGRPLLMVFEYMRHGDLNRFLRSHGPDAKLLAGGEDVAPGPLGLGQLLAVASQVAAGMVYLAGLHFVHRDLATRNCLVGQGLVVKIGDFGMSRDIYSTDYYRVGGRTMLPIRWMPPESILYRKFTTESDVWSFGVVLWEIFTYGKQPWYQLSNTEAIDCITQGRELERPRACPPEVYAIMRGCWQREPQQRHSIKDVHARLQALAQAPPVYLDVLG
Angiopoietin-1 receptor (Homo sapiens), sequence (Q02763 whole entry): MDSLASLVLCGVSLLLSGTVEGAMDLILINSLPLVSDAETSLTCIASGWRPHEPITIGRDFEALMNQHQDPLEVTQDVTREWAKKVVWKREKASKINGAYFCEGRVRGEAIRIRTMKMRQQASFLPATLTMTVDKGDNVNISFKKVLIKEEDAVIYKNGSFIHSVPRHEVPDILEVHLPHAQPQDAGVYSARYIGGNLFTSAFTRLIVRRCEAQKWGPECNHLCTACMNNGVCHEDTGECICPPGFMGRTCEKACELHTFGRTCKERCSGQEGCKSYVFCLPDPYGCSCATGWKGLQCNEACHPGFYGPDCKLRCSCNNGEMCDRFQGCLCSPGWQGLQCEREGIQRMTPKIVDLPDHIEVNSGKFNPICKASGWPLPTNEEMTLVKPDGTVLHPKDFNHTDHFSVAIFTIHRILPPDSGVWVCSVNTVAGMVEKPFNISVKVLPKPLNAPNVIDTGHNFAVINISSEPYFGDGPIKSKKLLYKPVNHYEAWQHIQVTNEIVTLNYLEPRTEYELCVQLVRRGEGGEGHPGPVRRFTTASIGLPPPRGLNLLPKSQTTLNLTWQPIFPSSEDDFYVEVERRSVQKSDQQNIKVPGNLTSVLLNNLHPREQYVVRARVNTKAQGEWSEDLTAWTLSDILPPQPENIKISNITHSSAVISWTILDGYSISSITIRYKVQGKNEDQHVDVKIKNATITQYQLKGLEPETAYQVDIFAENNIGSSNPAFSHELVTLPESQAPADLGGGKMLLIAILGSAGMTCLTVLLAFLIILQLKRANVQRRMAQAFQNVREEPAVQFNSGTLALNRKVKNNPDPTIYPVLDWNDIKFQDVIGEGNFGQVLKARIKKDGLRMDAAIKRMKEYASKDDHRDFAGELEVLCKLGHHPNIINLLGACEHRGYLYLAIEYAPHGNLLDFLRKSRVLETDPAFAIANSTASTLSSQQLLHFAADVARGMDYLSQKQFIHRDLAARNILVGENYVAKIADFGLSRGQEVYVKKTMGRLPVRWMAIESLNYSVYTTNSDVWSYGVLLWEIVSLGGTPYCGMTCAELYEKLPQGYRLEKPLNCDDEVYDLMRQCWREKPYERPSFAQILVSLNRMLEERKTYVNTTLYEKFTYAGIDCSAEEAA

In the case of `Nc1cccc(-c2cc3c(Oc4cccc(O)c4)ncnc3[nH]2)c1`, the residual activity was determined as 73% in assay [1]; 17% in assay [2]; 54% in assay [3]; 25% in assay [4]; 97% in assay [5]; 71% in assay [6]. The residual activity in [7] was determined as 42%; in assay [8], 23%; in [9] it was 90%; in assay [10], 87%; in [11], 101%; in [12], 71%. The residual activity is 78% in [13]; 17% in assay [14]; 0% in assay [15]; 18% in assay [16]; 1% in assay [17]; 61% in assay [18]. For the same compound, the residual activity turned out to be 6% in [19] and 74% in assay [20].
`CC[n+]1c(/C=C/N(C)c2ccccc2)n(-c2ccccc2)c2ccc(-c3nc4ccccc4s3)cc21`: the residual activity in assay [1] turned out to be 114%; in assay [2], 58%; in assay [3] it was 71%; in assay [4], 99%; in [5] it was 83%; in assay [6], 123%. Moreover, the residual activity in [7] was found to be 116%; in [8], 92%; in [9], 109%; in assay [10] it was 80%; in assay [11] it was 102%; in assay [12] it was 73%. For the same compound, the residual activity in [13] was determined as 78%; in assay [14], 77%; in [15], 27%; in assay [16], 103%; in assay [17], 30%; in assay [18], 85%. Besides, the residual activity was determined as 34% in assay [19] and 67% in assay [20].
For the compound `Cn1cnc2cc3c(Nc4cccc(Br)c4)ncnc3cc21`, the residual activity in assay [1] was 104%; in [2], 85%; in assay [3], 89%; in assay [4], 106%; in assay [5], 87%; in assay [6], 109%. For the same compound, the residual activity in assay [7] came out at 111%; in [8], 74%; in [9], 103%; in assay [10] it was 92%; in assay [11] it was 99%; in [12], 96%. The residual activity is 106% in assay [13]; 82% in assay [14]; 73% in assay [15]; 74% in [16]; 34% in assay [17]; 87% in assay [18]. Further, the residual activity stood at 82% in assay [19] and 107% in [20].
